Like-named read-outs stand apart in the source and are kept apart here.

Set-up in all cases: species or system human, MV4-11 + K-562 + COLO205 + SK-N-BE2 + OVCAR-8
The subject of one test is ATR. To be noted: read-out: apparent Kd, n = 1.
Another test concerns FGFR1. The conditions noted are these: read-out: apparent Kd, n = 1.
The next test has as its system FRK. To be noted: read-out: apparent Kd, n = 1.
For the next test, the system named is ULK3. The conditions noted are these: read-out: apparent Kd, n = 1.
The next test has as its system MAPKAPK2. To be noted: read-out: apparent Kd, n = 1.
The subject of the next test is ACAD11. The conditions noted are these: read-out: apparent Kd, compound concentrations: 100 nM and 1000 nM (sheet 'Samples'), n = 1.
A further test has as its system CDK5. The conditions noted are these: read-out: apparent Kd, compound concentrations: 100 nM and 1000 nM (sheet 'Samples'), n = 1.
A further test relates to IRAK4. The conditions noted are these: read-out: apparent Kd, n = 1.
The subject of a further test is JAK1. The conditions noted are these: read-out: apparent Kd, compound concentrations: 100 nM and 1000 nM (sheet 'Samples'), n = 1.
Another test has as its system JAK2. The conditions noted are these: read-out: apparent Kd, n = 1.
The test system of a further test is MAP2K1. To be noted: read-out: apparent Kd; compound concentrations: 100 nM and 1000 nM (sheet 'Samples'), CATDS: 3.7479108323340499E-3; n = 1.
The test system of the next test is MAP4K1. The conditions noted are these: read-out: apparent Kd, n = 1.
The next test relates to PIK3CA. To be noted: read-out: apparent Kd; compound concentrations: 100 nM and 1000 nM (sheet 'Samples'), CATDS: 3.6748488763129201E-2; n = 1.
The subject of the next test is PRKCB. To be noted: read-out: apparent Kd; compound concentrations: 100 nM and 1000 nM (sheet 'Samples'), CATDS: 3.7264433576920599E-3; n = 1.
The next test deals with NQO2. The conditions noted are these: read-out: apparent Kd; compound concentrations: 100 nM and 1000 nM (sheet 'Samples'), CATDS: 3.2370847772948297E-2; n = 1.
A further test concerns NLK. The conditions noted are these: read-out: apparent Kd, n = 1.
The subject of a further test is STK26. The conditions noted are these: read-out: apparent Kd; compound concentrations:100 nM and 1000 nM (sheet 'Samples'); n = 1.
The next test concerns T1, DJA1.
T1 construct: gene DNAJA1
The conditions noted are these: read-out: apparent Kd; compound concentrations: 100 nM and 1000 nM (sheet 'Samples'), CATDS: 3.8361892236094597E-2; n = 1.

[1] abbreviates: compound concentrations:100 nM and 1000 nM (sheet 'Samples').

In the case of `O=C1NC(=O)C(N2CCc3ccccc32)=C1c1ccccc1Cl` [SB-373598], the potency estimated from few doses was 0.605 µM in the test on ATR (setting [1]), 1.25 µM in the test with FGFR1 (setting [1]), 0.33 µM in the test on FRK (setting [1]) and 1.45 µM with ULK3 (setting [1]).
On to `Cc1ccc2c(-c3ccncc3)c(-c3ccc(F)cc3)nn2c1.Cl` [GW461484A], for which the figures for the potency estimated from few doses in the test with ATR (setting [1]), in the test with FRK (setting [1]) and in the test on MAPKAPK2 (setting [1]) were 0.838 µM, 0.887 µM and 0.573 µM, respectively.
Take `Cn1ncc2c(N)ncnc21` [SKF-18267]: the potency estimated from few doses in the test on ACAD11 (CATDS: 4.0481268472205602E-3) was 1.3 µM; with ATR (compound concentrations: 100 nM and 1000 nM (sheet 'Samples'), CATDS: 6.4256483449106902E-3), 0.516 µM; with CDK5 (CATDS: 4.5442394594478004E-3), 0.993 µM; with FGFR1 (compound concentrations: 100 nM and 1000 nM (sheet 'Samples'), CATDS: 4.74692919335207E-3), 0.905 µM; in the test on FRK (compound concentrations: 100 nM and 1000 nM (sheet 'Samples'), CATDS: 7.1234836872725703E-3) it was 0.436 µM; in the test on IRAK4 (compound concentrations: 100 nM and 1000 nM (sheet 'Samples'), CATDS: 3.8610933772381499E-3) it was 1.46 µM. In addition, the potency estimated from few doses in the test with JAK1 (CATDS: 4.8033962123192799E-3) was 0.883 µM; in the test with JAK2 (compound concentrations: 100 nM and 1000 nM (sheet 'Samples'), CATDS: 4.4372825621257503E-3) it was 1.05 µM; in the test with MAP2K1, 1.59 µM; in the test on MAP4K1 (compound concentrations: 100 nM and 1000 nM (sheet 'Samples'), CATDS: 5.1468947283468203E-3), 0.769 µM; with MAPKAPK2 (compound concentrations: 100 nM and 1000 nM (sheet 'Samples'), CATDS: 4.1039976146892603E-3) it was 1.25 µM; in the test on PIK3CA, 0.0533 µM. Also, the potency estimated from few doses is 1.61 µM with PRKCB; 0.647 µM in the test on ULK3 (compound concentrations: 100 nM and 1000 nM (sheet 'Samples'), CATDS: 5.6428686263863704E-3).
On to `O=C1N=C(NCCc2ccc(Cl)cc2)S/C1=C\c1ccc2ncccc2c1` [RO4498479-000], for which the potency estimated from few doses is 0.852 µM in the test on ACAD11 (CATDS: 8.46933106207029E-3); 0.946 µM in the test on FGFR1 (compound concentrations: 100 nM and 1000 nM (sheet 'Samples'), CATDS: 8.1769993071202692E-3); 0.53 µM in the test on FRK (compound concentrations: 100 nM and 1000 nM (sheet 'Samples'), CATDS: 1.0205973298365501E-2); 1.24 µM in the test on JAK1 (CATDS: 7.5180270628035497E-3); 0.913 µM with ULK3 (compound concentrations: 100 nM and 1000 nM (sheet 'Samples'), CATDS: 8.2720873677068606E-3).
Take `Cl.NCc1ccc(-c2nc(-c3ccc(Cl)c(O)c3)c(-c3ccncc3)[nH]2)cc1` [SB-476429-A]: the results for the potency estimated from few doses in the test with JAK2 (setting [1]) and in the test on MAPKAPK2 (setting [1]) were 0.347 µM and 0.0948 µM, respectively.
Take `CN(c1ccc(NC(=O)N2CCN(CCCN3CCOCC3)CC2)cc1)c1ccnc(Nc2ccc(CS(C)(=O)=O)cc2)n1.Cl` [GW830899A]: the potency estimated from few doses with ACAD11 (CATDS: 1.8100646511475499E-2) is 2.06 µM; in the test with NQO2 it was 0.552 µM; with ULK3 (compound concentrations: 100 nM and 1000 nM (sheet 'Samples'), CATDS: 2.3659630965279298E-2) it was 1.01 µM.
`Cc1ccc(Nc2ccnc(Nc3ccc4c(c3)CS(=O)(=O)C4)n2)cc1O.Cl` [GW579362A]: the potency estimated from few doses in the test with CDK5 (CATDS: 3.4142296648309298E-2) was 0.844 µM; with NLK (compound concentrations: 100 nM and 1000 nM (sheet 'Samples'), CATDS: 6.6652285634060698E-2) it was 0.208 µM; in the test with ULK3 (compound concentrations: 100 nM and 1000 nM (sheet 'Samples'), CATDS: 3.7183394564858599E-2), 0.681 µM.
Take `CC(C)N1CCC(n2cnc(-c3ccc(F)cc3)c2-c2ccnc(N)n2)CC1` [SB-223132]: the potency estimated from few doses in the test with FGFR1 (setting [1]) is 2.19 µM; in the test on MAPKAPK2 (setting [1]), 0.00702 µM; with NLK (setting [1]), 0.195 µM.
For `CNC(=O)c1ccccc1Nc1nc(Nc2ccc(N3CCOCC3)cc2)ncc1Cl.Cl` [GSK1576028A], the potency estimated from few doses in the test with FGFR1 (setting [1]) was 0.844 µM; in the test with IRAK4 (setting [1]), 0.593 µM; in the test on MAP4K1 (setting [1]) it was 0.387 µM; with STK26, 1.36 µM.
Take `Cl.Nc1c(C(=O)c2cccc(C#CCN3CCCCC3)c2)cnn1-c1ccc(F)cc1` [RO1154461-001]: the potency estimated from few doses in the test with FGFR1 (compound concentrations: 100 nM and 1000 nM (sheet 'Samples'), CATDS: 1.0359283946495801E-2) was 1.68 µM; in the test with FRK (compound concentrations: 100 nM and 1000 nM (sheet 'Samples'), CATDS: 1.2851217136808301E-2), 0.829 µM; with JAK1 (CATDS: 1.11252993768114E-2), 1.29 µM; with JAK2 (compound concentrations: 100 nM and 1000 nM (sheet 'Samples'), CATDS: 2.2434778262680002E-2), 0.24 µM.
As for `CCn1c(-c2nonc2N)nc2c(C#CCN)ncc(OCCCN)c21.O=C(O)C(F)(F)F` [GSK561866B], in the test on JAK2 (compound concentrations: 100 nM and 1000 nM (sheet 'Samples'), CATDS: 0.29802313015986498), the potency estimated from few doses is 0.0129 µM.
In the case of `COc1cccc2c(-c3ccncc3)c(-c3ccc(F)cc3)nn12` [GW468513X], the potency estimated from few doses in the test on DJA1 was 1.52 µM; in the test with MAPKAPK2 (compound concentrations: 100 nM and 1000 nM (sheet 'Samples'), CATDS: 0.11200666699730499), 0.0806 µM.
In the case of `Cc1cccc2c(-c3ccncn3)c(-c3ccc(F)cc3)nn12` [GW515532X], the potency estimated from few doses with MAPKAPK2 (compound concentrations: 100 nM and 1000 nM (sheet 'Samples'), CATDS: 0.245203674473806) is 1.4 µM.
Take `CCn1c(-c2nonc2N)nc2c(C#CC(C)(C)O)nc(CN3CCCC3)cc21` [GSK1000163A]: the potency estimated from few doses in the test on NLK (compound concentrations: 100 nM and 1000 nM (sheet 'Samples'), CATDS: 0.163177352109245) was 1.98 µM.

These data come from paper PMC11062922 (Nature Chemical Biology, 2023).
